# Assay outcomes as filed in PubChem.
# Most compounds without a hit are left out; they make up all but 2.3% or so of the library.
# HTR2A ag: mouse HTR2A agonism via beta-arrestin recruitment | actives 0.66% (n = 360,000) | activation, % at 7.6 µM | CHO-K1 mHTR2A beta-arrestin complementation, luminescence; percent of 30 µM serotonin response;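 active means activation above a run cutoff, the mean activation of all tested compounds plus 3 SD, cut at about 14% in these data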;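 further: 0% = plate median of compound wells and 100% = 30 µM serotonin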
# Exocytosis inh: lytic granule exocytosis inhibition; actives 0.66% (n = 360,000); AID 651702; inhibition, % at 10 µM; TALL-104 LAMP-1 surface exposure, flow cytometry; cells stimulated with thapsigargin and PMA;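 active means inhibition above about 55%, limit read from the data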
# ABHD5 PLIN5 PPI: inhibitors of human ABHD5-perilipin-5 interaction | Q00G26+Q8WTS1 | Split G. princeps luciferase complementation, luminescence, 4 h | inhibition, % at 4 µM | actives 0.78% (n = 360,000) | AID 602281;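 active means inhibition above the mean inhibition across every tested compound plus 3 SD, cut at about 22% in these data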;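 further: 0% = DMSO only wells and the 100% control is not disclosed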
# Beta2AR agonist: agonists of human beta-2 adrenergic receptor inducing internalization; actives 0.43% (n = 340,000); AID 504454; response, % (no concentration beside the values); Am2.2-beta2AR cells, FAP receptor internalization, flow cytometry;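 active means response above a set limit, near 3 SD of response in nonfluorescent compounds, cut at about 42% in these data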
# NTR1 ag: activates human neurotensin receptor 1. NTR1-U2OS beta-arrestin-GFP spot imaging, agonist mode. P30989. actives 0.17% (n = 330,000). activation, % at 20 µM;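 active means activation at or above 40% of the spot to cytoplasm intensity ratio, with at least 20 cells analyzed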;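 further: 0% = DMSO without peptide and 100% = 100 nM NTR1 peptide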
# ABHD5 PLIN5 conf: confirmation of human ABHD5-PLIN5 interaction inhibitors | AID 651612 | biochemical ABHD5-PLIN5 interaction, luminescence | inhibition, % at 4 µM | actives 67% (n = 2,200) | shares compounds with ABHD5 PLIN5 PPI; in the data active means inhibition above about 23%;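 further: 0% = DMSO vehicle wells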
# HNF4 split-luc: counter-screen for ABHD5-PLIN5 inhibitors: HNF4 split-luciferase; actives 77% (n = 2,200); shares compounds with ABHD5 PLIN5 PPI; inhibition, % at 4 µM; HNF4 dimerization, luminescence, biochemical;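 active means mean inhibition across replicate wells exceeding the computed hit threshold, cut at about 13% in these data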;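 further: light from luciferase halves that rejoin when HNF4 fusion proteins dimerize; 0% = DMSO only wells and the 100% control is not given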
# Target sequence (P41235 whole entry, looked up, the tested form may be a part): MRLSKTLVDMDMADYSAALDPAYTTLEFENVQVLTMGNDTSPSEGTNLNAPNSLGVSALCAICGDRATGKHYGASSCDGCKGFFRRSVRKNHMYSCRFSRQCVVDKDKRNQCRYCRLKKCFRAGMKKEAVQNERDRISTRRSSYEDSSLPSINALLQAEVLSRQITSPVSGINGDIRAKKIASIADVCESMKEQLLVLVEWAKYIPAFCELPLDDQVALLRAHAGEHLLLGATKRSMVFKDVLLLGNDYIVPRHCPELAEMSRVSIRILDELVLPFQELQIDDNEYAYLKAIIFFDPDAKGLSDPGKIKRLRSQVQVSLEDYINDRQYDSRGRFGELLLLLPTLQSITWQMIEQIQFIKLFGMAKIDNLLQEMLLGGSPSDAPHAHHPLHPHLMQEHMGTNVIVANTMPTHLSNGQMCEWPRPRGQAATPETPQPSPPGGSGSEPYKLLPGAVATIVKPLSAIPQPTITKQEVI
# * marks the source's active call; other numbers are inactive results; nt = no result shown; ! = not confirmed by another sample.
SMILES,HTR2A ag,Exocytosis inh,ABHD5 PLIN5 PPI,Beta2AR agonist,NTR1 ag,ABHD5 PLIN5 conf,HNF4 split-luc
C=C1C(=O)O[C@@H]2C[C@@H](C)[C@H]3C=CC(=O)[C@]3(O)C[C@@H]12,2,13,33*,10,15,47*,24*
CNS(=O)(=O)c1ccc(-c2ccc(C=C3C(=O)NC(=O)NC3=O)o2)cc1,5,9,25*,-8,2,94*,99*
Cc1ccc(N2C(=O)NC(=O)/C(=C\c3cnc(-c4ccccc4)nc3)C2=O)cc1,6,2,30*,3,1,86*,92*
C=CCNC(=O)c1c(N)n(Cc2ccco2)c2nc3ccccc3nc12,3,7,36*,6,-1,50*,66*
O=c1[nH]c(=O)n(Cc2ccccc2)c(O)c1/C=C1\C=Nc2ccccc21,-3,4,14,30,1,nt,nt
COC(=O)Cn1cc(/C=C2\C(=O)NC(=O)N(c3ccccc3)C2=O)c2ccccc21,12,24,24*,27,1,44*,38*
O=c1[nH]c(O)c(/C=C2\C=NN=C2c2ccccc2)c(=O)[nH]1,1,-4,30*,-4,0,62*,63*
O=C1NC(=S)NC(=O)C12C(c1ccccc1)NC(=S)NC2c1ccccc1 (stereo not given),2,0,29*,-2,2,61*,39*
COc1ccc(N=Nc2c(O)[nH]c(=S)[nH]c2=O)cc1,-1,-2,7,4,1,nt,nt
CCN(CC)C(=O)c1ccc2c(c1)C1C=CCC1C(C(=O)O)N2 (stereo not given),-3,-3,9,11,1,nt,nt
COC(=O)C1=C(c2ccc(F)cc2OCc2ccccc2)C[C@@H]2CC[C@H]1N2C(=O)NCC1CC1,-3,4,-2,6,-1,nt,nt
C=C1C(=O)OC2CC3(C)OC3C3OC3C3=CC(OC3=O)C12 (stereo not given),-4,40,100*,nt,nt,101*,111*
O=C(O)CCn1cc(C=C2C(=O)NC(=S)NC2=O)c(-c2cccc(Cl)c2)n1,4,0,7,3,0,nt,nt
O=C1NC(=S)NC(=O)C12C(c1ccc(F)cc1)NC(=S)NC2c1ccc(F)cc1 (stereo not given),-1,1,24*,3,-1,79*,63*
CSc1nc(N)c(N=Nc2ccc([As](=O)(O)O)cc2)c(=O)[nH]1,-3,-10,66*,-2,2,68*,52*
COC(=O)C1=C(C(=O)OC)C2OC1c1cc3ccccc3cc12,-9,5,81*,17,nt,78*,109*
C=CCNC(=S)/N=C/c1c(O)[nH]c(=O)[nH]c1=O,3,-3,28*,-5,-1,1,6
CCc1nn2c(=O)c(F)c(N3CCNCC3)nc2s1,7,1,10,nt,nt,nt,nt
O=C1c2cccc(N3CCNCC3)c2C2CCCCN12 (stereo not given),-1,3,2,nt,nt,nt,nt
CCOc1ccc(N2C(=O)NC(=O)/C(=C\c3ccccc3[N+](=O)[O-])C2=O)cc1,8,9,28*,6,0,87*,85*
Clc1ccc2c(c1)C(c1ccccc1Cl)=NCc1nnc(N3CCN(CCOc4ccccc4)CC3)n1-2,7,-5,15,-14,4,nt,nt
C=C1C(=O)OC2CC3(C)OC3CCC(C)=CC(OC(C)=O)C12 (stereo not given),-4,38,33*,-47,nt,45*,70*
O=C(c1ccc(-c2ccccc2)c(F)c1)C1CCCN(CCO)C1 (stereo not given),-8,8,8,-3,0,nt,nt
O=c1[nH]c(=O)n(-c2cccc(Cl)c2)c(O)c1/C=N/c1ccccn1,3,-11,26*,-9,1,4,27*
COC(=O)Cn1cc(C=C2C(=O)N(C)C(=O)N(C)C2=O)c2ccccc21,nt,nt,nt,nt,0,nt,nt
SMILES,HTR2A ag,Exocytosis inh,ABHD5 PLIN5 PPI,Beta2AR agonist,NTR1 ag,ABHD5 PLIN5 conf,HNF4 split-luc
Cc1ccc(N2C(=O)NC(=O)/C(=C/c3cnn(-c4ccc(C)cc4)c3)C2=O)cc1,0,46,7,23,0,nt,nt
O=C(CF)N(O)c1ccc(C=Cc2ccccc2)cc1,-6,-1,37*,1,nt,46*,-4
CN1C2CCC1/C(=C/c1ccccn1)C(=O)/C2=C\c1ccccn1,0,64*,98*,32,nt,104*,109*
Cc1ccc(-c2cc(-c3ccc(C)cc3)[n+](-c3ccccc3)c(-c3ccc(C)cc3)c2)cc1,-4,42,28*,44*,34,9,11
CSc1ncc(/C=C2/C(=O)NC(=O)N(c3ccc(C)cc3)C2=O)cn1,4,0,18,7,0,nt,nt
C=CC[C@@H](CC/C=C/C=C/CC/C=C\[C@@H]1CSC([C@@H]2C[C@@H]2C)=N1)OC,5,28,9,20,4,nt,nt
CCN1C(=O)NC(=O)/C(=C\c2cn(CC(=O)N3CCCC3)c3ccccc23)C1=O,8,-4,25*,6,3,24*,26*
COc1ccc(N2C(=O)NC(=O)/C(=C\c3ccccc3[N+](=O)[O-])C2=O)cc1,-3,-6,23*,-1,1,81*,85*
C/C=C(\C)C(=O)OC1C(C)=C2C(C1OC(=O)CCCCC)C(C)(OC(C)=O)CC(OC(=O)CCC)C1(O)C2OC(=O)C1(C)O (stereo not given),nt,nt,nt,nt,26,nt,nt
CN(C)c1ccc(-[n+]2c(-c3ccccc3)cc(-c3ccccc3)cc2-c2ccccc2)cc1,13,51,26*,0,31,6,3
c1ccc(C2(NC3=NCCO3)CCCCC2)cc1,2,-2,4,nt,nt,nt,nt
COC(=O)C1=C(c2cccc(C#N)c2)C[C@@H]2CC[C@H]1N2C(=O)NCc1cccc2ccccc12,-2,0,0,-7,2,nt,nt
CC1=C(O)C(=O)C=C2C1=CC=C1C2(C)CCC2(C)C3CC(C)(C(=O)O)CCC3(C)CCC12C (stereo not given),-7,106*,95*,105*,nt,102*,106*
O=c1[nH]c(=O)n(CC2CCCO2)c(O)c1/C=C1\C=Nc2ccccc21 (stereo not given),1,42,27*!,13,3,11,18*
COCCNC(=O)c1c(N)n(Cc2ccco2)c2nc3ccccc3nc12,-4,2,18,-5,-1,nt,nt
